Bioassay records deposited in PubChem BioAssay by National Center for Advancing Translational Sciences (NCATS).
An excerpt weighted towards active compounds, which were near 7.4% of everything screened.
SMN2 splice enh: enhancers of SMN2 splice variant expression. HEK293 SMN2-luciferase splicing reporter, luminescence, 30-36 h. Potency, µM (titrated, usually from 46.1 µM), inactives show top-dose activity change, positive = activation, most hits filed as activators. hit rate 2.8% among 210,000; note: % of control where 0% means no effect; nearly all actives have a fitted effect of over 55% in size
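HEK293 cells carry an SMN2 […]–luciferase reporter in which exon 7 inclusion puts luciferase in frame. Cells were plated 10-12 h before compound addition, then incubated 30-36 h at 37C. ONE-Glo luminescence was read; sodium butyrate at 4.5 mM final served as control.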
Rab9 prom act: Rab9 promoter activation | Potency, µM (titrated, usually from 9.22 µM), without a hit: at the highest dose activation, negative = inhibition, most hits filed as activators | Huh7 Rab9 promoter-luciferase reporter, luminescence, 24 h | AID 485297 | hit rate 2.8% among 320,000; note: % of control where 0% means no effect; nearly all actives have a fitted effect of over 60% in size
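Cell-based reporter: Huh7 stable for Rab9 promoter-driven luciferase, plated in reduced-serum medium with 10% FBS at 1500 cells/well, compound-treated 24 h at 37 °C, luminescence read after 10 min reagent.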
ELG1 genotoxic: genotoxicity induction in ELG1-luciferase HEK293T cells. Potency, µM (titrated, usually from 46 µM), without a hit: top-dose activity change, positive = activation, hits mostly activators. HEK293T ELG1-luciferase reporter, luminescence, 16 h. AID 504466. hit rate 1.3% among 330,000; note: % of control where 0% means no effect; nearly all actives have a fitted effect of over 60% in size
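Luminescence read-out: rising ELG1-luciferase signal, reflecting elevated ELG1 protein under genetic stress, flags genotoxic compounds. Cells were treated for 16 hr at 37 °C before ONE-Glo detection.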
NPC1 prom act: activators of NPC1 promoter; Huh7 NPC1 promoter luciferase reporter, 24 h; Potency, µM (titrated, usually from 9.22 µM), for the others: top-dose activation, hits mostly activators; hit rate 2.4% among 320,000; note: % of control where 0% means no effect; nearly all actives have a fitted effect of over 60% in size
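Luciferase expression driven by the NPC1 promoter was measured in stably transfected Huh7 cells after a 24 h compound incubation, using a luciferase reagent and a luminescence read.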
FLuc counter: firefly luciferase modulation, counter-screen for miR-21 project | hit rate 6.9% among 360,000 | Potency, µM (series often up to 57.5 µM), for the others: at the top dose activity change, negative = inhibition, most hits filed as inhibitors | purified FLuc, Km substrates, luminescence inhibition | AID 588342 | P08659;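 note: plate controls were vehicle for no effect and reference inhibitor for full effect; nearly all actives have a fitted effect of over 55% in size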
Target sequence (P08659 whole entry, looked up): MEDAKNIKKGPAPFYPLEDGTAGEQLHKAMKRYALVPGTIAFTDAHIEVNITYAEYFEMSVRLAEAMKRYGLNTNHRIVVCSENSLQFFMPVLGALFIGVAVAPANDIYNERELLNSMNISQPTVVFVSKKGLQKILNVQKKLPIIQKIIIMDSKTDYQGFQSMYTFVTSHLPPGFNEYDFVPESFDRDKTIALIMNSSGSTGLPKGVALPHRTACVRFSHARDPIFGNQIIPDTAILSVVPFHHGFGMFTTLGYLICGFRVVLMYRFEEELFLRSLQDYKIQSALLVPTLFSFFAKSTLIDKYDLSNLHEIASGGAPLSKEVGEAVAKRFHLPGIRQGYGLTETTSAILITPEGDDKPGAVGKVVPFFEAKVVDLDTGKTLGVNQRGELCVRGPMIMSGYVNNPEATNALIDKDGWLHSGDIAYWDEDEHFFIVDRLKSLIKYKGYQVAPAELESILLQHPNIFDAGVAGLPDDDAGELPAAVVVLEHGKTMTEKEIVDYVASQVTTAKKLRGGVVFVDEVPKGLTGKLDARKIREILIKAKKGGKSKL
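Biochemical qHTS of compounds, final roughly 60 µM downward over six points, against 10 nM purified firefly luciferase using Km concentrations of substrates (10 uM D-luciferin, 10 uM ATP) in Tris acetate pH 7.5 buffer; luminescence output.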
The depositor's hits bear a star; ? = inconclusive; · = no result given; [ ] = remark or other dose. Calls come from the whole dose curve; as a rule, active = well fitted curve in the direction sought with a large enough effect; inconclusive = small, poorly fitted or top-dose-only effect, or another doubt; inactive = no such curve, though single readings can be large; an effect the other way counts as inactive or inconclusive. Potency is the fitted concentration of half-maximal effect.

SMILES | SMN2 splice enh | Rab9 prom act | ELG1 genotoxic | NPC1 prom act | FLuc counter
C/C(=N\Nc1nncc2ccccc12)c1ccc(C(C)(C)C)cc1 | · | 17.5%[1.84 µM] | 17.6% | ? | 7.57µM*
Clc1ccc(/C(Cc2nc3ccccc3[nH]2)=N\Nc2ccccc2)cc1 | · | 2.82µM* | ? | 3.55µM* | 13.5µM*
O=C(Nc1nc(-c2ccccn2)cs1)C1CC1 | ? | ? | 0.3% | ? | ?
CCOC(=O)CSc1nnc(NC(=O)c2cccc([N+](=O)[O-])c2)s1 | -0.8% | -3.1% | -0.7% | 0.1% | 10.7µM*
O=C(NC(=S)Nc1ccccc1)c1ccc(-c2ccccc2)cc1 | -0.9%[1.84 µM] | ? | 7.1% | ? | -10.6%
O=C1CC(C(=O)O)S/C(=N\N=C\c2ccc(Br)cc2)N1 (configuration not stated) | · | -0.1% | -0.1% | -0.9% | 16.9µM*
Cc1ccc(NC(=O)CSc2nnc(-c3cccnc3)o2)c(C)c1 | · | -1.4% | ? | -2.9% | 3.0%
Cc1ccc(/C=N/NC(=O)c2ccc3nc[nH]c3c2)s1 | -8.4% | 24.3% | 9.9% | 13.4% | ?
CSC(=[SH+])N=N/C(=C1/C=CC=CN1)c1ccccn1.[Cu][Br] | -53.6%[9.22 µM] | · | · | · | ·
Cc1ccc2[nH]c(=O)c3cc(C(=O)N4CCN(c5ccccc5)CC4)sc3c2c1 | 3.5% | · | · | · | 0.9%
O=S(=O)(NCCc1nnc2ccc(SCc3c(F)cccc3Cl)nn12)c1ccccc1 | · | · | · | · | -13.4%
Cc1ccc(-c2nc3cc(NS(=O)(=O)c4ccc(C)cc4)ccc3o2)cc1 | -7.7% | 6.1% | 5.7% | -1.1% | ?
O=C(Nc1ccc(Cl)cc1)C1C2CCCCC21 (configuration not stated) | · | 3.98µM* | ? | 3.98µM* | 4.78µM*
COc1cccc(C(=O)Nc2ccc(NC(=O)C(C)(C)C)cn2)c1 | 0.891µM* | 0.316µM* | ? | 0.355µM* | 0.849µM*
Cc1cc(NCc2ccccn2)nc2ccccc12 | 4.7% | 6.3% | 7.2% | 10.5% | ?
COc1cc(Cl)ccc1OCc1cc(C(=O)N(C)CCc2cnn(C)c2)no1 | · | ? | 7.0%[9.26 µM] | ? | 12µM*
COc1cccc(Cn2c(=O)n(-c3ccc(Br)cc3F)c(=O)c3sc4ccccc4c32)c1 | -7.6% | · | · | · | -1.7%
CCN(CC)c1ccc(C=Nc2ccc(N(C)C)cc2)c(O)c1 | -1.1% | 15.4% | 13µM* | 0.1% | 8.49µM*
COc1ccccc1C(=O)NC1(C(F)(F)F)C(=O)Nc2c1c(=O)[nH]c(=O)n2-c1ccc(F)cc1 (configuration not stated) | -6.3% | · | · | · | ?
CS(=O)(=O)Nc1ccc(C2=NN(S(C)(=O)=O)C(c3ccc4nccnc4c3)C2)cc1 (configuration not stated) | · | 11.6% | 7.0% | -0.6% | -14.1%
Cc1cc(/C=N/NC(=O)c2cccc(N(C)C)c2)c(C)n1-c1cc(C(=O)O)cc(C(=O)O)c1 | ? | ? | ? | 16.6% | 23.9µM*
Cc1nc(-c2ccccc2)nc(-c2ccccc2)n1 | · | -0.6% | 2.4% | -1.7% | -11.1%
COc1ccc(S(=O)(=O)n2nc(C)c(S(=O)(=O)N3CCCCCC3)c2C)cc1C | · | · | · | · | -17.6%
O=C(Cc1coc2ccc3ccccc3c12)Nc1nnc(C2CC2)s1 | · | 14.8% | 0.2% | 2.9% | -2.2%
C/C(CC(=O)Nc1ccc(Cl)c(C(F)(F)F)c1)=N\NC(=O)c1ccccc1O | 9.8%[1.84 µM] | -0.6% | -5.8% | 0.6% | 16.9µM*
SMILES | SMN2 splice enh | Rab9 prom act | ELG1 genotoxic | NPC1 prom act | FLuc counter
O=C(O)CSc1nnc(-c2ccc3c(c2)OCO3)o1 | -1.1% | -3.2% | 0.6% | -2.2% | ?
O=C(COc1ccccc1)Nc1nnc(-c2ccc3c(c2)CCCC3)o1 | ? | ? | 18.4µM* | ? | ?
O=C(NC1CCCCCC1)c1ccc(OCC2CCCO2)cc1 (configuration not stated) | 12.6µM* | 2µM* | ? | ? | 12µM*
CCN1C(=O)/C(=C2\SC(N3CCOCC3)=NC2=O)c2ccccc21 | · | 25.6% | 2.7% | 18.5% | 10.7µM*
Cc1ccc(C)c(NC(=O)CN2C(=O)CSc3nc(C)cc(C)c32)c1 | -28.1% | · | · | · | 1.7%
C/C(=N\Nc1nc2ccccc2s1)c1ccc(Br)s1 | · | 14.6% | -7.6% | 26.3% | 15.1µM*
Cc1ccccc1N=C1NC(=O)CS1 | -10.5% | 3.3% | 1.1% | -3.2% | -0.1%
CCCNc1ncnc2c1cnn2-c1ccc(OC)cc1 | -2.7% | 0.398µM* | 2.2% | 0.501µM* | 5.36µM*
COc1ccc(NC(=O)CCCc2nnc3n(CCC(C)C)c(=O)c4sccc4n23)cc1Cl | · | · | · | · | -4.1%
Cc1ccccc1Nc1c(-c2ccsc2)nc2c(C)cccn12 | 12.6µM* | · | · | · | ?
COc1ccc(C(=O)NCC(=O)N/N=C/C(C)=C/c2ccccc2)cc1OC | -0.7% | -0.2% | -1.0% | -7.2% | 16.9µM*
O=C(Nc1ccc(F)c(F)c1)c1ccc2c(c1)OCO2 | 12.7% | ? | 3.66µM* | 2.51µM* | 9.53µM*
O=C(O)[C@@H]1CCCN1Cc1c[nH]c2ccccc12 | -12.1%[9.22 µM] | · | · | · | ·
Cc1ccc2oc(-c3cccc(N)c3)nc2c1 | · | 0.631µM* | 2.31µM* | 1µM* | 0.757µM*
Cc1ccc(NC(=O)Cn2c(=O)n(Cc3ccccc3)c(=O)c3c(C)c(C)sc32)c(C)c1 | -13.0% | · | · | · | -0.7%
COc1ccccc1OCC(=O)Nc1ncc(C)s1 | · | 1.78µM* | ? | 1.58µM* | 2.39µM*
COc1ccc(NC(=O)[C@H]2O[C@@H]3OC(C)(C)O[C@@H]3[C@H]3OC(C)(C)O[C@H]32)c(OC)c1 | 3.1% | · | · | · | -0.7%
COc1ccc(C2C=C(c3ccc(Cl)cc3)Nc3nc(-c4ccc(Cl)cc4)nn32)cc1 (configuration not stated) | 1.0% | · | · | · | -14.4%
CCOc1ccc2oc(=O)cc(CN3CCN(Cc4ccc(F)cc4)CC3)c2c1 | -2.7% | · | · | · | -8.0%
CC1=CN2C(=N)/C(=C/c3ccc([N+](=O)[O-])o3)C(=O)N=C2S1 | -38.6% | -54.1% | -14.2% | -29.6% | 13.5µM*
Cc1nc(CSc2ccc(Br)cc2)cs1 | · | 3.9% | 11.5% | -1.4% | 16.9µM*
Cc1c(CC(=O)O)c(=O)oc2c(C)c3occ(-c4ccc(F)cc4)c3cc12 | · | 2.2% | -0.7% | -2.0% | 1.6%
COc1ccc(-c2cn3c(C)c(C(=O)Nc4cc(NC(C)=O)ccc4OC)sc3n2)cc1 | 13.7% | -3.6% | 0.6% | -14.9% | ?
COC(=O)c1ccccc1NC(=O)c1sc(Cl)nc1C | · | 10.4% | 1.4% | 0.3% | ?
N#C/C(=C/c1ccc(O)c(O)c1)c1nc2ccccc2[nH]1 | · | -5.2% | 18.4% | -0.4% | 6.75µM*
CCC(=O)[C@@H](c1ccccc1)c1ccccn1 | -9.4%[9.22 µM] | · | · | · | ·
O=c1nc2n(c3ccccc13)Cc1ccccc1-2 | 12.3% | -1.7% | -1.1% | -1.9% | 5.8%
Cc1cc(OCC(F)(F)C(F)(F)C(F)(F)C(F)F)nc(N)n1 | 4.8% | -5.3% | 5.3% | -4.8% | 16.9µM*
